Legend:
Format in all cases: functional
Plasmodium falciparum [1] = assay: GSK_TCMDC: Inhibition of Plasmodium falciparum 3D7 in whole red blood cells, using parasite LDH activity as an index of growth. Test compounds present at 2uM
Plasmodium falciparum [2] = assay: GSK_TCMDC: Inhibition of Plasmodium falciparum Dd2 in whole red blood cells, using parasite LDH activity as an index of growth. Test compounds present at 2uM
HepG2 = assay: GSK_TCMDC: Percent inhibition of human HepG2 cell line. Test compounds present at 10uM.

SMILES | Inhibition (Plasmodium falciparum [1]) | Inhibition (Plasmodium falciparum [2]) | Inhibition (HepG2)
COc1ccc(Nc2ccnc3cc(Cl)ccc23)cc1OC | 100% | 91% | 36%
Cc1ccc([S+]([O-])Cc2ccc(Cl)cc2)cc1 (stereo not drawn) | 98% | 5% | 8%
O=C(Nc1cccc([N+](=O)[O-])c1)N(Cc1ccc(Cl)c(Cl)c1)C1CCNCC1 | 99% | 0% | 17%
O=C(O)C(F)(F)F.O=S(=O)(/C=C/c1ccccc1)N(Cc1ccc(-c2ccc(CNCCOc3ccccc3)cc2)cc1)CC1CCCCN1 (stereo not drawn) | 99% | 95% | 99%
Cc1nc(C(C)Nc2nncc(-c3ccc(Cl)cc3)n2)cs1 (stereo not drawn) | 91% | 55% | 0%
COC(=O)c1cc(C(O)CNC(C)CCCc2ccccc2)ccc1O.Cl (stereo not drawn) | 99% | 97% | 17%
O=C(/C=C/c1ccc(Cl)c(Cl)c1)NCC(CCCN1CCC(c2c[nH]c3ccccc23)CC1)c1ccccc1 (stereo not drawn) | 100% | 46% | 98%
CC(=O)C1=NN(c2ccc(C)cc2)C(c2cccs2)N1c1ccccc1 (stereo not drawn) | 89% | 64% | 0%
CCCCCCN1CCC(NCc2ccc(C(F)(F)F)cc2)CC1.O=C(O)C(F)(F)F | 100% | 47% | 11%
COc1ccc(CNCc2cccc(-c3ccc(-c4nc5ccccc5[nH]4)cc3)c2)cc1.O=C(O)C(F)(F)F | 100% | 60% | 22%
Cc1ccc(NC(=O)c2cc(Br)cc(N3CCCN(C)CC3)c2)cc1F.O=C(O)C(F)(F)F | 87% | 1% | 15%
